Assays:
Assay in all cases: PBM binding z-score (relative to random genomic background probes); higher = stronger binding; sequences stand for … in GC…GCGATTGACAGCGTAGAATGAAGG
[1] = test system: RARb homodimer (NR concentration 270 nM)
Outline: (§1)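 Custom Agilent 4×180K protein-binding microarrays carried double-stranded probes, each with a 34-nt variable region. These regions held direct-repeat seeds, single-nucleotide variants, half-site ablations and random human genomic background sequences. Ligand-free nuclear receptor dimers were incubated on the arrays for 1 h, antibodies against each partner (one per run) detected binding, and scanned fluorescence was regression-normalized. Binding z-scores take the random background probes as reference.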

[2] = test system: RARg:RXRa (NR concentration 270 nM, RXRa partner concentration 90 nM)
Outline: as §1

[3] = test system: RARg homodimer (NR concentration 270 nM)
Outline: as §1

[4] = test system: RXRa DBDmut IVT, anti-RXR (DBD mutation: RXRa K156A/R161A, NR concentration 90 nM)
Outline: as §1

[5] = test system: RXRa homodimer (NR concentration 180 nM)
Outline: as §1

[6] = test system: THRa:RXRa (NR concentration 90 nM, RXRa partner concentration 90 nM)
Outline: as §1

[7] = test system: THRa homodimer (NR concentration 90 nM)
Outline: as §1

[8] = test system: VDR homodimer (NR concentration 270 nM)
Outline: as §1

Sequence	PBM binding z-score [1]	PBM binding z-score [2]	PBM binding z-score [3]	PBM binding z-score [4]	PBM binding z-score [5]	PBM binding z-score [6]	PBM binding z-score [7]	PBM binding z-score [8]
CCGACTGGGGCAGAAATGTTACCATACCATCCGG	-0.118	0.0842	0.109	-0.424	0.066	-0.666	-0.0908	-0.0383
TTACGAAGGTGAAGGTCGTTGATCCCTCTGTAGA	1.84	1.38	1.26	0.133	1.93	1.52	0.135	0.942
CATACAGGGTCAGCTAGACCAGAGTAGGGACGGC	2.81	4.53	4.93	1.59	4.3	2.83	0.733	0.573
AGTCAACGTTCATCTAGGTAACGTAAGATATGCT	-0.148	0.363	0.744	-0.0413	0.0603	0.649	-0.132	-0.282
GGTACAGGGTCAGCTAGAGGCCAGAGTATGGAAA	3.27	6.72	4.84	1.01	4.27	3.07	0.717	1.14
CCAGACAGGTGAGAAGTTAACTCAGCCTCGATTA	0.312	0.26	0.42	0.268	0.0935	0.0119	-0.003	-0.158
TAATATAGGTAAACAGGTGAAAGTCCGTAAGTTA	0.737	0.857	0.756	0.169	1.26	0.862	0.313	0.444
CGTCCAAGGTCAGAGAGGTCAGAGAATGCCGAGT	5.37	6.29	7.09	3.52	6.16	4.53	2.72	5.54
CAGCCTAGGTCACGGCCAGTATAGGAGGAACGTT	3.53	5.27	5.72	1.1	4.43	3.65	1.98	0.435
ATATGTAGGTTAAGGGTCAGTCAGGTTGGTTCGC	3.81	4.01	3.14	1.4	4.19	2.78	1.68	2.75
CCGACTGGGGCTTAAGGTTACCATAAGCCAGCCC	0.796	0.272	0.0964	-0.55	0.688	2.53	1.94	-0.232
TCGAGTAGGTTAAGGGCATTCAGAATGGCGTCGA	1.47	1.08	1.23	0.693	1.18	2.16	0.794	1.14
CGTCCAAGGTCAATGCTAGGTCAGTAAAAGCATT	4.89	7.54	6.94	3.31	5.24	4.28	2.63	2.92
TCTTGAAGATCAACAGGAGGTTAAGAAAGATCGA	0.572	1.45	0.367	0.56	1.25	0.975	-0.383	-0.404
CCTATTGGTTGACCATAAGGGCAACCGAAGCTCG	1.47	0.997	0.631	-0.724	0.512	1.62	0.504	-0.166
TATACAGGGTCAAGGGCCAGAGTACGAATGTCGA	3.62	5.65	5.33	2.14	6.23	3.68	1.08	2.13
TCATATAGGTAATACAGGTGAGAGTCGGCATCTA	0.373	0.339	0.708	1.4	0.681	0.631	0.164	0.172
CCTAGTTGGTCAAGTTCACACACGCTATAGGTAC	3.1	2.45	2.72	3.31	2	2.12	1.46	5.29
GCTAGCAGGCAATTTGGGTCACTCAATGACGGGC	1.55	0.628	0.847	-0.416	0.683	2.76	0.687	-0.322
ACACACAGGTGATGAAGGTAACTCAGGCTATCAT	0.43	0.435	0.664	0.355	0.276	1.06	0.194	0.17
ACCGACAGGTGAGTGAAGGTAACTCAGCTGGACG	-0.286	0.0773	0.407	-0.459	0.0984	1.56	-0.918	-1
GCAGACAGGTGAAACGCATGTAACTCAGGGTGGC	-0.102	0.258	0.151	-0.443	0.749	0.0674	-0.704	-0.736
TCGAGTAGGTTAGTGGGGGCATTCAGCCAACATA	1.75	1.55	1.14	1.36	1.34	2.29	1.16	3.31
GCTTGAAGATCAAGGTTAAGAAAGACTAAGCTAA	0.0789	0.319	0.181	-0.437	0.877	1.02	-0.36	-0.116
CGTCAAAGTACAAGGTAACGTAACAGAAAGCAGC	0.287	0.552	1.1	0.923	0.455	1.37	0.356	-0.157
CCGACTGGGGCAAAGGTTATCATACTCAGTACGA	1.89	3	1.45	0.137	3.11	1.66	-0.0355	0.133
ACTCGGAGTACAAAGGTCAGAGCTACGCCAGTGA	4.27	5.22	4.7	2.11	5.37	2.64	-0.258	1.63
AGAAGGAGGTTACCAAAGATCAGGGAAACGCTTG	1.11	1.66	1.54	-0.25	2.27	1.73	0.244	0.128
